Only some compounds are listed: those with a hit (about 0.93% of all), similar ones and a draw of the others.
TRPML1 agonist = human mucolipin-1 channel agonism | Q9GZU1 | activation, % (test concentration not listed) | TRPML1-expressing cells, Ca2+ dye fluorescence, FDSS | AID 624414 | 0.12% of 410,000 active; in the data active means activation above about 50%; inconclusive means mostly about 30% to 49%; further: 0% is about no effect
Target sequence (Q9GZU1 whole entry, looked up): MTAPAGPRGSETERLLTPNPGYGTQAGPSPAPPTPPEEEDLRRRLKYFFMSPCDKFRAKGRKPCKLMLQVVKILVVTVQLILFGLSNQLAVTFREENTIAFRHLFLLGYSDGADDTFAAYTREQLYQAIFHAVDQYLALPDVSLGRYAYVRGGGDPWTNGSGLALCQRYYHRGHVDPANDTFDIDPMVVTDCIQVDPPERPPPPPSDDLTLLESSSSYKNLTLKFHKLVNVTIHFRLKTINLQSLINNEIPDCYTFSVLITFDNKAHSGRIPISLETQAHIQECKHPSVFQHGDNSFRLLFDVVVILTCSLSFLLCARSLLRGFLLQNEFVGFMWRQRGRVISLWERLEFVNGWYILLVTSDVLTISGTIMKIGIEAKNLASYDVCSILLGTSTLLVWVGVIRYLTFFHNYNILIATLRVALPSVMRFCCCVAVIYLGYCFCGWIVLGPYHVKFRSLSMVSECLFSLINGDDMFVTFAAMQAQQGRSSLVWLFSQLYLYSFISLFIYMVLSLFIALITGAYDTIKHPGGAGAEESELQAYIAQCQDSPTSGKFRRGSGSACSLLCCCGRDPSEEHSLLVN
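TRPML1-DL cells, Tet-induced overnight (~16 h, 37 degrees C), loaded 45-90 min at room temperature with Ca8 no-wash calcium dye plus quencher. FDSS fluorescence: 10 s baseline, compound pin-transfer, 110 s agonist read, then EC80 54-4 (4uM final) and 110 s antagonist read.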
TRHR agonist-1 = agonists of human TRH receptor. TRHR cells, calcium flux fluo-8, FDSS agonist mode. activation, % at 2 µM. 0.18% of 360,000 active. P34981; in the data active means activation above about 30%; further: 0% is about no effect
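Read-out: compound-evoked intracellular calcium rise in TRHR cells, fluo-8 dye, kinetic FDSS fluorescence at 1 s/cycle following a 10-cycle baseline. Cells cultured overnight before dye loading (30 min–1.5 h, RT).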
GLP1R cytotox = cytotoxic in the GLP-1 receptor inverse agonist counter-screen. AID 624418. 0.13% of 410,000 active. Potency, µM (highest dose often 38.3 µM), for inactives: at the highest dose activity change, negative = inhibition, usual class: inhibitors. HEK293 cAMP-luciferase reporter cells, luminescence, 24 h;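 further: loss of luciferase light is scored as toxicity; potency means the concentration at half of the fitted maximal effect; on the % scale 0 is the no-effect control and ±100 the full control effect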
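MLSMR compounds, 24 hr on cells at 37 deg C/5% CO2; luminescence after luciferase reagent (12 min RT). Inhibition counted as the undesired cytotoxic outcome.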
PTHR1 agonist = PTHR1 (human) receptor agonism. HEK293 GP2 PTHR1 cells, GloSensor cAMP luminescence, 1 h. AID 743266. 0.075% of 410,000 active. Q03431. Potency, µM (top dose mostly 115 µM), for inactives: top-dose activation, most hits filed as activators; further: potency means the concentration at half of the fitted maximal effect; nearly all actives have a fitted effect of over 55% in size
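HEK-293-derived GP2 cells expressing PTHR1 and a GloSensor cAMP reporter, 3,000/well, plated overnight, given luciferin plus IBMX (each 0.5 mM as added) for 1 h at 37 °C, then compound for 1 h at 37 °C. Luminescence was read after 15 min at room temperature.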
TRHR enhancer-1 = allosteric enhancers of human TRH receptor; 0.66% of 360,000 active; TRHR cells, fluo-8 calcium fluorescence, EC20 TRH enhancement; enhancement, % at 2 µM; P34981; in the data active means enhancement above about 30%; further: 0% is about no effect
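TRHR-expressing cells loaded with fluo-8 calcium dye were read kinetically (ex 480/em 530) during compound addition, then stimulated with an EC20 of TRH (10 nM final). Enhancement of the Gq-mediated intracellular calcium response was scored.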
TRPML1 inh = inhibitors of human TRPML1 channel. TRPML1-inducible cells, Ca2+ dye fluorescence, FDSS; active compounds read low; inhibition of EC80 agonist-evoked calcium signal. 0.02% of 390,000 active. activity change, negative = inhibition, % (test concentration not listed). AID 624415; in the data active means activity change below about -50%; inconclusive means between about -30% and that limit;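 further: stimulus is agonist 54-4 at its EC80 concentration; on the % scale 0 is the no-effect control and ±100 the full control effect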
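TRPML1-DL cells, Tet-induced overnight (~16 h, 37 °C) at 1,500 cells/well, were loaded with Ca8 no-wash dye plus quencher for 45-90 min at room temperature. Compounds were pinned during FDSS kinetic reading; agonist 54-4 at EC80 (4 uM final) then added.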
TRHR enhancer-2 = confirmation of human TRH receptor allosteric enhancers; shares compounds with TRHR enhancer-1; TRH receptor cell assay, enhancer confirmation qHTS; activity change, negative = inhibition, % at 46.1 µM; 970 tested, under 10 active; AID 493076;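 further: compound effect scored on response to added TRH at EC20 of 10 nM; 0% is about no effect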
TRHR agonist-2 = confirmation of human TRH receptor agonists. shares compounds with TRHR enhancer-1. TRHR-expressing cells, agonist activation read-out. Potency, µM (top dose mostly 46.1 µM), inactives show top-dose activation, actives largely listed as activators. 8% of 970 active. AID 493078; further: potency means the concentration at half of the fitted maximal effect; 0% is about no effect; nearly all actives have a fitted effect of over 75% in size
* = called active by the depositor; i = inactive; u = inconclusive; x = no result given; ! = a repeat was not active; [ ] = another dose, or the depositor's remark. Unless noted, the call rests on the fitted dose curve; in most records, active means well fitted curve in the direction sought with a large enough effect; inconclusive means small, poorly fitted or top-dose-only effect, or another doubt; inactive means no such curve, though single readings can be large; an effect the other way counts as inactive or inconclusive.

SMILES	TRPML1 agonist	TRHR agonist-1	GLP1R cytotox	PTHR1 agonist	TRHR enhancer-1	TRPML1 inh	TRHR enhancer-2	TRHR agonist-2
CCN1CCc2c(sc(NC(=O)c3ccc(S(=O)(=O)N(CCOC)CCOC)cc3)c2C(N)=O)C1	0.3	-0.4	-4.3%	i	-3.7	13.6	x	x
CN(C)c1ccc(C=c2c3ccccc3n3c2cc(-c2ccccc2)[n+]3C)cc1	0.2	x	u	-42.6%	x	11.8	x	x
O=[N+]([O-])c1ccc(Nc2nc(NCCN3CCOCC3)nc(Nc3ccc(I)cc3)n2)cc1	-0.5	x	x	x	x	x	x	x
COC(=O)c1cc(S(=O)(=O)N2CCN(c3cccc(C)c3C)CC2)c[nH]1	1.6	0.2	3.0%	-34.1%	48.2*	45.6	-7.4	-0.6%
Cc1ccc2nc(-c3ccc(NC(=O)COC(=O)c4cncc(Br)c4)cc3)sc2c1	1.8	0.2	10.4%	-29.6%	43.7*	18.0	4.6	-0.5%
CC(C)(C)n1ncc2c(=O)n(Cc3ccc(Cl)c(F)c3)cnc21	0.8	x	x	x	x	4.8	x	x
O=C(CSCc1ccccc1)N=Nc1c(O)[nH]c2ccccc12	5.9	-1.3	68.1%	-32.0%	1.3	2.8	x	x
COc1cc(C=C2Cc3ccccc3C2=O)cc(OC)c1OC	-1.3	x	4.7%	i	x	x	x	x
CS(=O)(=O)Nc1ccc(C(=O)Nc2ccc3c(c2)OCO3)cc1	2.0	0.2	-4.9%	i	46.5*	2.1	-4.8	-0.3%
Cc1ccccc1OCc1n(CC(=O)OC2CC(C)CCC2C(C)C)c2ccccc2[n+]1C (centres undefined)	-0.6	0.2	u	-7.2%	-1.3	22.4	x	x
COc1ccc2[nH]c(O)c(N=NC(=N)N)c2c1	0.8	0.7	-25.9%	-17.7%	61.8*	-9.2	1.7	-0.5%
CCOC(=O)c1c(C)n(-c2ccccc2)c2ccc(O)cc12	0.4	-0.7	2.0%	-32.5%	46.3*	-7.3	-3.9	1.8%
c1ccc2c(c1)ncn2CCCCOc1ccc2c(c1)CCC2	4.3	-1.0	-66.8%	i	50.5*	6.9	-7.6	-0.5%
C[N+](C)(C)c1ccc(/C=C/c2ccnc3ccccc23)cc1	-0.4	x	x	x	x	x	x	x
O=C(NCC(c1ccco1)N1CCc2ccccc21)c1ccccc1 (centres undefined)	0.6	-0.2	-12.2%	i	51.3*	-13.4	-8.5	1.0%
OCCC1CN(Cc2cc3c(cc2Cl)OCO3)CCN1C1CCCC1 (centres undefined)	0.4	0.4	-4.6%	i	53.9*	11.3	-0.4	5.4%
COc1ccc(C2C(C(C)=O)=C(C)N=c3s/c(=C/c4ccc5c(c4)OCO5)c(=O)n32)cc1 (centres undefined)	x	38.2*	x	x	-8.1	x	8.0	u
C=CCOc1ccc(C2C(C(=O)c3ccco3)=C(O)C(=O)N2c2nnc(C)s2)cc1 (centres undefined)	6.4	40.2*	8.4%	-42.4%	2.2	5.2	-5.7	1.9%
O=C1[C@H](Cc2ccccc2)NC/C=C\C[C@H](c2ccco2)N1Cc1ccccc1	1.5	x	x	x	x	x	x	x
CCN(CC)S(=O)(=O)c1cccc(C(=O)N/N=C(\C)c2ccc(O)cc2O)c1	0.1	25.4	-6.7%[0.307 µM]	-1.1%	-3.2	2.9	2.7	u
COc1ccc(-n2c(O)c(C=Nc3ccccc3)c3ccccc3c2=O)cc1	0.2	0.0	-6.2%	i	-1.3	-16.8	x	x
O=C(Cn1ncc(Cl)c(Cl)c1=O)N1CCN(Cc2ccccc2)CC1	-0.2	-0.3	u	-23.2%	1.4	-4.8	x	x
Cc1ccc(NC(=O)CSc2nc(=O)cc(N)n2CCc2ccccc2)cc1	-0.1	0.3	0.2%	u	-8.4	3.4	x	x
COc1ccc(N=C2O/C(=C/c3sc(=S)n(CC4CCCO4)c3O)N=C2C#N)cc1 (centres undefined)	-0.3	1.8	u	-85.4%	43.5*	1.5	-3.1	4.3%
